MRP resist rev: reverses drug resistance mediated by MRP | H69AR cells + 2 uM doxorubicin, CellTiter-Glo, 72 h | differential viability (reversal), % at 10 µM | AID 602 | 85,000 compounds, 0.04% hits;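 active = viability drop by adding the cancer drug above about 55%, with treated viability meeting a 40% cutoff, limit read from the data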;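 also: viability without doxorubicin minus viability with 2 µM doxorubicin for each compound; larger differential means the compound sensitizes cells more to doxorubicin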
sEH activator: activators of human soluble epoxide hydrolase | 91,000 compounds, 0.04% hits | activation, % at 2 µM | AID 717 | purified human sEH enzymatic activity, activator screen | P34913; in the data active = activation above about 37%
Target sequence (P34913 whole entry, looked up): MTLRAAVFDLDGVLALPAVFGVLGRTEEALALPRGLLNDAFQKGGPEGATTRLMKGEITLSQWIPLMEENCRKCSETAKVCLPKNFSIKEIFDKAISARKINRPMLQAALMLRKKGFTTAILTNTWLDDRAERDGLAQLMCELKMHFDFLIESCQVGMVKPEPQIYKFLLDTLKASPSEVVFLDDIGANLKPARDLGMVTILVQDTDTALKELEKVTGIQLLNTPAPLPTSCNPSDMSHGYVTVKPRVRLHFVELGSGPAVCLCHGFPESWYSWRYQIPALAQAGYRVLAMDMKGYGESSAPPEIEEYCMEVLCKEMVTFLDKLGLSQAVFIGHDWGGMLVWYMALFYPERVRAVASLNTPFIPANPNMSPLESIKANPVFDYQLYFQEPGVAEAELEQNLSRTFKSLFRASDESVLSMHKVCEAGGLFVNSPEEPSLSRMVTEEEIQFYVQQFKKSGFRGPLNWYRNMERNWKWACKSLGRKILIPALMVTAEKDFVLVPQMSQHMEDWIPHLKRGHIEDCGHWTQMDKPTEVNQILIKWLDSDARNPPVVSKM
MRP1 act: activates MRP-1; H69AR cells + doxorubicin, viability rescue, CellTiter-Glo; 140,000 compounds, 0.61% hits; viability increase, % at 10 µM;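 active = viability gain under doxorubicin at or above a set limit, the compound median plus 3 SD, cut at about 4.7% in these data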;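 also: MRP-1 overexpressing cells given doxorubicin 25 µM after compound pretreatment; 18-22 h compound pretreatment then 72 h with doxorubicin before readout; 0% = doxorubicin-only wells and 100% = vehicle-treated cells without doxorubicin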
sEH inhibitor: blocks human soluble epoxide hydrolase activity; P34913; 91,000 compounds, 0.34% hits; recombinant human sEH enzymatic activity assay; inhibition, % at 2 µM; in the data active = inhibition above about 80%
Measles CPE: protection of cells from measles virus; 140,000 compounds, 1.5% hits; protection (pct of control), % at 4 µM; Measles virus-infected cells, CPE protection, absorbance; in the data active = protection mostly above about 24%, no sharp cut-off; inactive = mostly below about 26%
SDO1 yeast rescue: restores growth of sdo1-depleted yeast. z-score at 10 µM. S. cerevisiae sdo1-depleted JHY4D growth rescue, OD600 30 h; stronger effect = higher value; pdr5 snq2 efflux-pump mutant strain. 140,000 compounds, 0.21% hits. AID 817;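 active = z-score above 3 at both the 24 hr and the 30 hr optical density reads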;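 also: z-score against mean and SD of all compound wells on the same plate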
An asterisk follows results filed as active; / = not tested or not shown; [ ] = another dose, or the depositor's remark. Only some compounds are listed: those with a hit (about 2.5% of all), similar ones and a draw of the others.

SMILES | MRP resist rev | sEH activator | MRP1 act | sEH inhibitor | Measles CPE | SDO1 yeast rescue
Nc1ccccc1SCc1cn2ccccc2n1 | / | / | -1 | / | 3 | 0.82
O=C1NC(c2ccccc2)=C(c2ccccc2)C1=O | / | / | 0 | / | 45* | -0.48
N=C(N)SCc1ccccc1Cl | / | / | 8.6* | / | 8 | 0.57
CCCCOC(=O)Nc1ccc(C(N)=O)cc1 | 6 | -3 | -2 | 4 | 6 | 0.34
CC(C)CNC(=O)CSc1nnc(-c2cccc(S(=O)(=O)N3CCCCC3)c2)o1 | 10 | -62 | 0 | 62 | 20 | 1
COc1ccc(Cc2nnc(SCC(=O)c3ccc(OC)cc3)o2)cc1 | / | 0 | 0 | -6 | 5 | -0.81
Cc1ccc(NC(=O)c2ccc(CSc3ccccn3)cc2)cc1 | / | -20 | -1 | 19 | 6 | -1.1
CCC(C)[C@H](NC(=O)NCc1ccccc1Cl)C(=O)OC (stereo not given in full) | 11 | -95 | -3 | 95* | 16 | -0.22
Cc1ccc(C)c(SCC(=O)Nc2cc(C)nn2-c2ccc(F)cc2)c1 | / | / | -4 | / | 10 | -0.17
Cc1ccc2n(n1)c(=O)c(Cc1ccccc1)c([O-])[n+]2-c1ccccc1 | / | / | -2 | / | 22 | 1.6
O=C(CCN1Cc2ccccc2C1)c1ccc2c(c1)OCCO2 | 0 | 14 | -3 | -16 | 17 | 0.62
CN(C)c1ccc(C2SCCN2C(=O)c2ccc([N+](=O)[O-])cc2)cc1 (stereo not given) | / | / | -2 | / | 3 | 0.44
COC(=O)C[N+](C)(C)CC#Cc1ccccc1 | / | / | -1 | / | 4 | 0.55
COc1ccc2nc(/N=C/c3c(C)[nH]n(-c4ccc(C)cc4)c3=O)sc2c1 | / | / | -3 | / | 35 | 1.8
CC(=O)N(c1c(C)n(C)n(-c2ccccc2)c1=O)C1(C(=O)NC2CCCCC2)CCCCC1 | -12 | -5 | 0 | 8 | 32 | 0.61
CCOc1ccc(C2OC34CCCCC3C(C#N)(C#N)C2(C#N)C(=N)O4)cc1OC (stereo not given) | -13 | -8 | -2 | 5 | 18 | 5.7*
O=[N+]([O-])c1cc(Oc2cccnc2)cc([N+](=O)[O-])c1 | / | / | -3 | / | 55* | 0.05
Cc1cc(C(=O)COc2ccccc2Cl)c(C)n1-c1ccc2c(c1)OCO2 | / | / | 1 | / | 33* | 0.39
COc1cccc(OC)c1C(=O)NN1CCCCC1 | / | 8 | 1 | -8 | 35* | 0.73
O=C(NCc1ccc(Cl)cc1)C(=O)NCC(c1ccco1)N1CCOCC1 (stereo not given) | / | / | 9.1* | / | 7 | 0.52
Cc1ccc(CC(=O)Nc2ccc(F)c([N+](=O)[O-])c2)cc1 | / | / | -4 | / | 35* | -1.2
Cc1cc(NC(=O)CSc2nc(-c3ccccc3)c(C#N)c(=O)[nH]2)no1 | 4 | -9 | 9.1* | 11 | 2 | 0.31
COc1ccc(-c2nnnn2CCc2ccccc2)cc1 | -8 | 4 | -3 | -4 | 22 | 0.23
CC(C)[C@H](NC(=O)NCCc1ccc(F)cc1)C(=O)O | 8 | -13 | -2 | 12 | 78* | -0.15
CCCc1nnc(NC(=O)CCC(=O)N2CCN(CCn3c(C)ccc3C)CC2)s1 | / | 0 | -5 | 3 | 31* | 0.2
SMILES | MRP resist rev | sEH activator | MRP1 act | sEH inhibitor | Measles CPE | SDO1 yeast rescue
COCCNC(=O)C1(C)C=CC2(CCCCC2)N1C(=O)c1ccccc1 (stereo not given) | / | / | -1 | / | 22* | -0.09
CCC(Sc1nc(-c2ccccc2)c(C#N)c(=O)[nH]1)C(=O)Nc1nnc(C)s1 (stereo not given) | / | 10 | 6.4* | -10 | 15 | 0.91
COc1cc(/C=N/NC(=O)CN2CCOCC2)ccc1OCc1ccccc1 | / | / | 1 | / | 25 | -0.1
Cc1ccc(C(=O)N2CCN(c3cc(=O)[nH]nc3-c3ccccc3)CC2)cc1 | / | 0 | -2 | 2 | 38* | 0.96
CC(C)(C)OC(=O)N1CCN(c2ccc(CNC(=O)c3ccc(Cl)cc3)cc2)CC1 | / | -3 | -3 | 2 | 3 | -0.39
O=C(CCC1CCCCC1)NNC(=O)NC12CC3CC(CC(C3)C1)C2 | / | -84 | -2 | 84* | 5 | -0.93
CCCOc1ccc(C2C(C(=O)c3ccco3)=C(O)C(=O)N2CCN2CCOCC2)cc1OC (stereo not given) | 24 | / | -2 | / | 47* | 0.42
N#Cc1c(-c2ccccc2)nc(SCC(=O)N(c2ccccc2)c2ccccc2)[nH]c1=O | / | / | 7.5* | / | 15 | 1.5
Cc1nc(N(C)Cc2ccccc2)c2nnn(Cc3ccccc3)c2n1 | 13 | -18 | -1 | 19 | 19 | -1.7
O=C(CN1CCN(c2ccccc2)CC1)N1N=CCC1c1ccccc1 (stereo not given) | / | 34 | -1 | -31 | 3 | -0.08
O=C(NC1CCCCC1)N1CCCC(c2nc(-c3cccs3)no2)C1 (stereo not given) | 20 | -96 | 0 | 96* | 9 | 0.09
Cc1sc(-c2ccncc2)nc1OC(=O)c1ccccc1 | -10 | -5 | 1 | 4 | 9 | 0.02
CCn1cc([N+](=O)[O-])c(C(=O)N2N=C(c3ccccc3)CC2c2ccc([N+](=O)[O-])cc2)n1 (stereo not given) | / | / | 2 | / | 27* | -0.08
O=C(c1ccc([N+](=O)[O-])cc1)N1CCSC1c1ccccc1 (stereo not given) | / | / | 1 | / | 24* | 1.4
CCCCNC(=O)C1C2C=CC(C2)C1C(=O)O (stereo not given) | / | / | 0 | / | 38* | 0.39
Cc1cccc(NC(NC(=O)Cc2ccccc2)C(Cl)(Cl)Cl)c1 (stereo not given) | / | / | -2 | / | 58* | -1
COc1ccc(NC(=O)c2cc(S(=O)(=O)N(Cc3ccccc3)c3ccccc3)ccc2Cl)cn1 | / | / | -5 | / | 39* | -0.03
CCc1nnc(NC(=O)CCC(=O)NC2CCCc3ccccc32)s1 (stereo not given) | / | / | 0 | / | 12 | -0.22
CCOc1ccc(-c2nc(C#N)c(N3CCCCCC3)o2)cc1 | -10 | 9 | 5.7* | -9 | 1 | -1.5
CCOc1ccc(C(=O)NC(=S)Nc2ccc(NC(=O)c3ccco3)c(C)c2)cc1[N+](=O)[O-] | / | / | -3 | / | 9 | -0.72
CCSc1nnc(CNc2ccc(F)cc2)n1CC1CCCO1 (stereo not given) | 0 | -15 | -1 | 14 | 46* | -1.5
COc1cc(OC)cc(C(=O)NN2CCCCC2)c1 | / | 24 | 0 | -24 | 1 | 0.11
O=c1oc2cc(OCc3c(F)cccc3Cl)ccc2cc1-c1ccccn1 | / | 23 | 2 | -22 | 46* | 0.25[8.6 µM]
CC(C)c1nnc(NC(=O)CSc2ncn[nH]2)s1 | -9 | 6 | 4.8* | -6 | 1 | 0.31
Cc1cccc(Nc2cc(C)c3c(O)cccc3n2)c1C | / | / | -4 | / | 8 | -1
O=C(CCCC(=O)OCC(F)(F)C(F)F)Nc1ccc(NC(=O)CCCC(=O)OCC(F)(F)C(F)F)cc1 | 3 | -5 | -1 | 4 | 42* | -1
Cc1cccc(CC2S/C(=N/c3ccccn3)NC2=O)c1 (stereo not given) | -11 | -1 | 10* | 3 | 36 | -0.68

Screens: PubChem BioAssay, several laboratories
